From PubChem BioAssay AID588477 (NMMLSC, 2011)
Values without a mark were called inactive. Calls of active or inactive are those of the source.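 How the source made its calls: active means valid curve fit with half-effect dose at most 10 µM and total binding change across doses of 30 points or more; inactive means the rest.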

experiment: inhibitors of Bodipy-GTP binding across eight GTPases, SAR follow-up, selectivity assay for Cdc42 probe extension project, biochemical, round 1 SAR, Mg buffer, multiplex flow cytometry (AID 588477); conditions: GST-GTPase beads, Rac constitutively active; series mostly up to 100 µM; percent response (remaining binding): at the top concentration

Row | Structure (SMILES) | outcome | percent response (remaining binding) [%]
1 | O=C(C#Cc1ccccc1)c1cccc([N+](=O)[O-])c1 | inactive | –
2 | NS(=O)(=O)c1ccc(N2N=C(c3ccccc3)CC2c2ccccc2)cc1 (stereo not drawn) | – | 89.5
3 | COc1ccc(C2CC(c3ccccc3)=NN2c2ccc(S(N)(=O)=O)cc2)cc1 (stereo not drawn) | – | 87.9
